Structures are written as SMILES. Where “and” joins values, the source holds several entries; their conditions need not be identical. Identical values can stand only once. Entries with a potency or affinity are not part of this list.

The target of this assay is Cell division control protein 42 homolog (Homo sapiens) (UniProt P60953). Nature of the assay: wildtype Cdc42 GTP-binding inhibitors, dose response, biochemical, multiplex bead flow cytometry, Bodipy-FL-GTP (AID 1334). Conditions: bead-based flow cytometry, Bodipy-FL-GTP binding to GST-Cdc42; at 100 µM (top of the series) unless noted. For orientation: In flow cytometry, cells or beads pass a laser one at a time.
Sequence of Cell division control protein 42 homolog (Homo sapiens) (P60953 whole entry, looked up): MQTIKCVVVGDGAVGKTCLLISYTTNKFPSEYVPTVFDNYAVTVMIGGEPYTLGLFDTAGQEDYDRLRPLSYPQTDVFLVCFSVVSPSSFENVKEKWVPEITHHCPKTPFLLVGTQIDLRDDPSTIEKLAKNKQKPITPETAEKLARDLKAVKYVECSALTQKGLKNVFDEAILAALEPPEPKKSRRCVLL
In the case of `COc1cc2c(cc1OC)-c1cc(NC3CCCCCC3)nc(=O)n1CC2`, the fluorescence, percent of control (lower = inhibition) was determined as 34.3%.
Take `O=C1c2ccccc2-c2onc3ccc(Oc4ccccc4)c1c23`: the fluorescence, percent of control (lower = inhibition) worked out at 27.9%.
In the case of `CCN(CC)c1ccc2c(c1)oc(=O)c1c(Cl)cc(=O)oc12`, the fluorescence, percent of control (lower = inhibition) was 29%.
On to `CCOc1nnc(C)c2c(C)n(-c3cccc(OC)c3)nc12`, for which the fluorescence, percent of control (lower = inhibition) amounted to 55.9%.
In turn, `Cc1nnc(N2CCOCC2)c2nn(-c3ccccc3)c(C)c12` registered a fluorescence, percent of control (lower = inhibition) of 58.1%.
For `O=C(C#Cc1ccccc1)c1cccc([N+](=O)[O-])c1`, the fluorescence, percent of control (lower = inhibition) was 50.9% and 49.2%.
As for `COC(=O)c1ccc2nc(Nc3nc4c(F)cc(F)cc4s3)sc2c1`, the fluorescence, percent of control (lower = inhibition) was determined as 33.7%.
`COc1ccc(/C=C/C(=O)c2cc(Br)ccc(=O)c2O)cc1` yielded a fluorescence, percent of control (lower = inhibition) of 28.6%.
Regarding `O=C(NNC(=S)NCc1ccc(Cl)cc1)c1ccc(Br)o1`, the fluorescence, percent of control (lower = inhibition) worked out at 28.8%.
`O=C(O)c1ccccc1OCCOc1ccccc1` had a fluorescence, percent of control (lower = inhibition) of 82.8%.
`CN1C(=O)N(C)c2ccc(C=O)c3cccc1c23` displayed a fluorescence, percent of control (lower = inhibition) of 36.5%.
In the case of `CCN1/C(=C/C=C/C=C/c2sc3ccccc3[n+]2CC)Sc2ccccc21`, the fluorescence, percent of control (lower = inhibition) was determined as 1.8%.
Next, `O=C(C#Cc1cccc([N+](=O)[O-])c1)c1ccccc1`: 31.6%; `O=C(O)c1cn(CCOc2ccccc2)c2ccccc12`: 76.5%.
Next, `CCOc1cccc(-c2nn3c(-c4ccco4)nnc3s2)c1`: 32.7%; `COC(=O)n1c(=S)oc2cc(Cl)ccc21`: 58.3%.
Regarding `O=C(/C=C/c1ccc(Cl)c([N+](=O)[O-])c1)c1cccnc1`, the fluorescence, percent of control (lower = inhibition) was found to be 30.5%.
The value for `COCCN1C(=O)/C(=C/c2ccc(N3CCCC3)cc2C)SC1=S` was 77.8%; that for `N=c1c(C(=O)NCc2ccco2)cc2c(=O)n3ccccc3nc2n1CCc1ccccc1` was 28.7%.
Consider `O=C(OCC1O[C@@H](OC(=O)c2cc(O)c(O)c(O)c2)[C@@H](OC(=O)c2cc(O)c(O)c(O)c2)[C@@H](OC(=O)c2cc(O)c(O)c(O)c2)[C@@H]1OC(=O)c1cc(O)c(O)c(O)c1)c1cc(O)c(O)c(O)c1` (stereo not given in full), for which the fluorescence, percent of control (lower = inhibition) was determined as 21.1%.

For the origin of these results see PubChem BioAssay.
